The values below come from the supplement of paper PMC10849652.

The full data set covers some 7,900 targets. This sample favours those with a hit. About 0.6% of all pairs of compound and target were hits. A number with no mark means an inactive call.

UniProt Q96A65, sequence (Q96A65 whole entry, looked up): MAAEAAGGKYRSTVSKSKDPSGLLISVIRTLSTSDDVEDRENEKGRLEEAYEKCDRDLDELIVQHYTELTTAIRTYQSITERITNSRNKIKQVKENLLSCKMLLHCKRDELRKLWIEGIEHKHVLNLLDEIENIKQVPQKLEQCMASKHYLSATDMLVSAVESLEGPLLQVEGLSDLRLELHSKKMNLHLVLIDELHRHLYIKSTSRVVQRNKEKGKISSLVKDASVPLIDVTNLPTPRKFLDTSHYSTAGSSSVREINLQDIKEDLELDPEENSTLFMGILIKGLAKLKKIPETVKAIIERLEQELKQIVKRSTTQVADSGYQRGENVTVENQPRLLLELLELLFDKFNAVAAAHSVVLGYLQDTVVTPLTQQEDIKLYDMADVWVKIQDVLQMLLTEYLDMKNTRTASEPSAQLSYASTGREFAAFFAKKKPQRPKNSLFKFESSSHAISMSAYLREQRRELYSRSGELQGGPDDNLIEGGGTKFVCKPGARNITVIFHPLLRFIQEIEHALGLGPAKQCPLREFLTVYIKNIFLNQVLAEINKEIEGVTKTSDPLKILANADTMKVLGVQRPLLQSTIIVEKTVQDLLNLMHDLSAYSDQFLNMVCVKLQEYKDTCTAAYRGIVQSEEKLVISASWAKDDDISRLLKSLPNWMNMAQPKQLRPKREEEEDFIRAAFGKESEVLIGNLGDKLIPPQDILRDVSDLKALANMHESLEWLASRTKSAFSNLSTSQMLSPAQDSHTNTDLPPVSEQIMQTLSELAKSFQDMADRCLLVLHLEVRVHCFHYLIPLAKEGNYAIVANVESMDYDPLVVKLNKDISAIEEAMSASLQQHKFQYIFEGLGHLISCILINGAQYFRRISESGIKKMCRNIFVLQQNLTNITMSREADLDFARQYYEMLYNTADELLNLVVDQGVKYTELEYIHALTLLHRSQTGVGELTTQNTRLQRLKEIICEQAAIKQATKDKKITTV
UniProt Q13011, sequence (Q13011 whole entry, looked up): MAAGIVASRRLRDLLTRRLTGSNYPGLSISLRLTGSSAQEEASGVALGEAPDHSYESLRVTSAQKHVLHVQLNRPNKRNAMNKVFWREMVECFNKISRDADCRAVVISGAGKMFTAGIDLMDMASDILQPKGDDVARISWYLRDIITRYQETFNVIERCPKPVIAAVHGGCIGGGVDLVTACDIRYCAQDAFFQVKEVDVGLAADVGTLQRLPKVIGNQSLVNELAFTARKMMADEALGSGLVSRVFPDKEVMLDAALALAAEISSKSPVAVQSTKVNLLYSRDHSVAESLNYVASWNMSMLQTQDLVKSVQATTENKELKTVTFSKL
UniProt Q96E09, sequence (Q96E09 whole entry, looked up): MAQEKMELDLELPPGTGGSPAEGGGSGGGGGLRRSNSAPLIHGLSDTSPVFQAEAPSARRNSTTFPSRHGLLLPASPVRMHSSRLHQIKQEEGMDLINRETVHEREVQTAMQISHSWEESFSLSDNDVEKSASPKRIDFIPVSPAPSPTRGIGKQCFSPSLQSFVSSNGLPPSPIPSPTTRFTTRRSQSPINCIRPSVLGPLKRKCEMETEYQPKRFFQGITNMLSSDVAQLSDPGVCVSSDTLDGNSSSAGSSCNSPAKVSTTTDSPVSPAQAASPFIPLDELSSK
UniProt Q8N5C7, sequence (Q8N5C7 whole entry, looked up): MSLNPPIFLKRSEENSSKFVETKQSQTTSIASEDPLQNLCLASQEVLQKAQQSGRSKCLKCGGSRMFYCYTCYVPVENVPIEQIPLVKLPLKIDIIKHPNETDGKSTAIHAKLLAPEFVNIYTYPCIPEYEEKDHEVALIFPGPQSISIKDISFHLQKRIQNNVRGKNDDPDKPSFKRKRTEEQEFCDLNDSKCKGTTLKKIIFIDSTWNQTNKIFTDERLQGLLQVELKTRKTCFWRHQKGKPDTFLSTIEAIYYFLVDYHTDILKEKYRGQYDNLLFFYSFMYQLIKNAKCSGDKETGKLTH
UniProt Q9BQI3, sequence (Q9BQI3 whole entry, looked up): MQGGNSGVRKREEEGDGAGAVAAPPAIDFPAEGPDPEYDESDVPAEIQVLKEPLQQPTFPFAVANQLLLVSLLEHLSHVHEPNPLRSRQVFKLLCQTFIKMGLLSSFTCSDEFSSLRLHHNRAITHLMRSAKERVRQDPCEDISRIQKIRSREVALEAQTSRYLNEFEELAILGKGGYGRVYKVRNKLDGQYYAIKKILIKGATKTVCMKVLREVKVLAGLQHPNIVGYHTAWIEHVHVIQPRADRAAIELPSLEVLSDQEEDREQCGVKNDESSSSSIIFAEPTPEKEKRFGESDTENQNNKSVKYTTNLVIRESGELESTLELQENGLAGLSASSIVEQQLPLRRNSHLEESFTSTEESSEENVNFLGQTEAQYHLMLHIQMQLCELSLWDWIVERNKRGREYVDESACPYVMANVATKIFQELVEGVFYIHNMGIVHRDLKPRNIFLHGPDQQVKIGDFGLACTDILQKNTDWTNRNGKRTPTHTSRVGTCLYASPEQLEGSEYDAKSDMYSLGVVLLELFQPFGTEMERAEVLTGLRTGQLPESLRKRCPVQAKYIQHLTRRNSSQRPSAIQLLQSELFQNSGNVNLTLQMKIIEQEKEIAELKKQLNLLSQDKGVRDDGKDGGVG
UniProt O75477, sequence (O75477 whole entry, looked up): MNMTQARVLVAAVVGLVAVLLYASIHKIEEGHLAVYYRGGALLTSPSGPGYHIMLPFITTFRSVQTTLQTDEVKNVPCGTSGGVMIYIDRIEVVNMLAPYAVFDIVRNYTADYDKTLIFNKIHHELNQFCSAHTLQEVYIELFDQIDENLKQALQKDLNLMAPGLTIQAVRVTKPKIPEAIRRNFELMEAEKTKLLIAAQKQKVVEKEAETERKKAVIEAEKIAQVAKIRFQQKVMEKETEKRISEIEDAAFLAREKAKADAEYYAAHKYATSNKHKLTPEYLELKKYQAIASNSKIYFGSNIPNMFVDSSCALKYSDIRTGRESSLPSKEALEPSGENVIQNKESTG
UniProt Q04637, sequence (Q04637 whole entry, looked up): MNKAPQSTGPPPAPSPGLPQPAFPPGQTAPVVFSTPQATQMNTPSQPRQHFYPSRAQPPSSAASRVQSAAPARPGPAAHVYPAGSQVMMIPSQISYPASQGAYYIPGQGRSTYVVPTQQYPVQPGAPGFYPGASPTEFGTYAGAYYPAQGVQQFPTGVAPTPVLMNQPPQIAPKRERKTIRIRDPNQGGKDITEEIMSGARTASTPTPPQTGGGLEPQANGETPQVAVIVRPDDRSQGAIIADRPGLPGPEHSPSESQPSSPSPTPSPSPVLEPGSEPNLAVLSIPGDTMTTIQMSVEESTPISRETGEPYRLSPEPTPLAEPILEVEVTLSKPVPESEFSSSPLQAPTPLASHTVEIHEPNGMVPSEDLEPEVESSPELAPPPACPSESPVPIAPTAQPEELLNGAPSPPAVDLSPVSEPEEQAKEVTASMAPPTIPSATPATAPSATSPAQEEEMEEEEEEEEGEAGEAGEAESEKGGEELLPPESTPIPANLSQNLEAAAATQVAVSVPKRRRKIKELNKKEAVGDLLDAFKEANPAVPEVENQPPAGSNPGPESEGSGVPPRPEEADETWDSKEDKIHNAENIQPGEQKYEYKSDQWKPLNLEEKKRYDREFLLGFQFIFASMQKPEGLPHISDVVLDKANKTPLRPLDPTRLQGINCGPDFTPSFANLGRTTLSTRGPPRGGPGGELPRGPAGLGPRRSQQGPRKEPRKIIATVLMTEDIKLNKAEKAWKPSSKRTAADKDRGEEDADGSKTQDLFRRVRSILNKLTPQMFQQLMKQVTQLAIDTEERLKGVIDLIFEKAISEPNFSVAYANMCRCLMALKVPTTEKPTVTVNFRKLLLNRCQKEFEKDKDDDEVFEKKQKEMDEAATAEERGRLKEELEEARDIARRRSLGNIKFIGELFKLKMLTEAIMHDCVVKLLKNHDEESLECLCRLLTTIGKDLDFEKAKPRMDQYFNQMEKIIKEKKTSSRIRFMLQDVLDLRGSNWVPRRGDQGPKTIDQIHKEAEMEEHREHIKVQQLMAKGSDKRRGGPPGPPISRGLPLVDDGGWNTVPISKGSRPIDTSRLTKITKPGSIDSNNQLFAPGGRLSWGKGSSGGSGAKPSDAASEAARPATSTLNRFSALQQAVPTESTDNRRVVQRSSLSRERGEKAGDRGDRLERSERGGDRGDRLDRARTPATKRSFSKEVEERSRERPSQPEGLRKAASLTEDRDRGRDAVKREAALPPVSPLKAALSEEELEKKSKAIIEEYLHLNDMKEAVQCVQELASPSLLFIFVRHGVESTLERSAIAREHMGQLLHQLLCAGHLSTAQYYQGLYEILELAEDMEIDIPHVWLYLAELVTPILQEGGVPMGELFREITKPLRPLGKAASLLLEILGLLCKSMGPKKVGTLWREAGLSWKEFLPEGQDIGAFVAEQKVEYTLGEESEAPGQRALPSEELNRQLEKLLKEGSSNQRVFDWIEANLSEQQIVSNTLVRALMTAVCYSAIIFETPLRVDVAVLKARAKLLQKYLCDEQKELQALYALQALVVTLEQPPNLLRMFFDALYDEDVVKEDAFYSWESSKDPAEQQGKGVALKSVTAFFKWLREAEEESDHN
UniProt P23919, sequence (P23919 whole entry, looked up): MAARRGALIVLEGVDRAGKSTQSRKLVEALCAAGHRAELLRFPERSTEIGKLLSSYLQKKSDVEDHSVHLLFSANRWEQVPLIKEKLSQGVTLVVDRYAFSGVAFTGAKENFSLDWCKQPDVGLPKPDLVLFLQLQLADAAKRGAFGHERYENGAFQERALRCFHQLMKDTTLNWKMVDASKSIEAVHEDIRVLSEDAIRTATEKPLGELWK
UniProt Q9BW60, sequence (Q9BW60 whole entry, looked up): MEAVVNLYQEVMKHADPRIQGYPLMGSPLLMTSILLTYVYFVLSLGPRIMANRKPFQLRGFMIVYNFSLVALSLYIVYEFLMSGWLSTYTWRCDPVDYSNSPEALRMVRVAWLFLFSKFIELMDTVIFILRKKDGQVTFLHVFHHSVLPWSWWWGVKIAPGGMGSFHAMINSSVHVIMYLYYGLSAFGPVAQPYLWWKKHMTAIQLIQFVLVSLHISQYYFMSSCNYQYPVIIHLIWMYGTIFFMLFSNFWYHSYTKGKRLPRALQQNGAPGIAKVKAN

Compound in the first assay: CCCCN(Cc1ccc(C(=O)NO)cc1)C(=O)Nc1ccccc1 [Nexturastat A]
The experiment in a line: log2 fold change, soluble protein after heating vs DMSO (PISA); higher = thermal stabilisation; K562 cells, 10 uM, 30 min; active = over 0.2 and 3.5 SD of the protein, either way, in both replicates (recomputed). The method in brief: (§1)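 Soluble protein was defined as the supernatant after 21,000xg for 90 min. It came from K562 cells at 2×10^6 cells/mL given 10 μM compound for 30 min, heated in aliquots for 3 min across 48°C-58°C, pooled, and extracted in PBS with 0.5% NP-40 at 4°C, and was quantified by TMTpro 16plex LC-MS/MS with equalised channel sums. Thermal stability against control samples, from duplicates, is reported as log2 fold change.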
Regarding DNAJC7 (UniProt Q99615), the log2 fold change is -0.01.

Take EXOC4 (UniProt Q96A65): the log2 fold change was 0.209.

In the case of EXOC7 (UniProt Q9UPT5), the log2 fold change is 0.065.

Regarding DPP8 (UniProt Q6V1X1), the log2 fold change was 0.082.

EIF4G1 isoform 8 (UniProt Q04637): the log2 fold change is 0.169.

On to DTWD2 (UniProt Q8NBA8), for which the log2 fold change was 0.009.

Regarding ERLIN1 (UniProt O75477), the log2 fold change is 0.031.

As to DMAC1 (UniProt Q96GE9), the log2 fold change is -0.071.

DYRK1A isoform 2 (UniProt Q13627): the log2 fold change was -0.032.

For the target ECH1 (UniProt Q13011), the log2 fold change is -0.032.

Regarding EHBP1L1 (UniProt Q8N3D4), the log2 fold change was 0.011.

For the target CWC27 (UniProt Q6UX04), the log2 fold change was -0.029.

EEF1G isoform 2 (UniProt P26641): the log2 fold change was -0.062.

Regarding DLD (UniProt P09622), the log2 fold change is -0.058.

As to DTWD1 (UniProt Q8N5C7), the log2 fold change is -0.072.

As for CTSV (UniProt O60911), the log2 fold change is -0.043.

As for FAM122A (UniProt Q96E09), the log2 fold change was 0.107.

Take DTNBP1 (UniProt Q96EV8): the log2 fold change is -0.022.

As to ERLIN2 (UniProt O94905), the log2 fold change was 0.104.

Take EIF3J (UniProt O75822): the log2 fold change was -0.068.

As for CTSB (UniProt P07858), the log2 fold change was -0.059.

As to CTU1 (UniProt Q7Z7A3), the log2 fold change is -0.022.

On to DHRS7B (UniProt Q6IAN0), for which the log2 fold change was 0.003.

As to EIF4A1 (UniProt P60842), the log2 fold change was -0.115.

For DNAJC24 (UniProt Q6P3W2), the log2 fold change was -0.208.

For the target DCUN1D1 (UniProt Q96GG9), the log2 fold change was 0.018.

Turning to DCAF10 (UniProt Q5QP82), the log2 fold change is 0.012.

Take DBR1 (UniProt Q9UK59): the log2 fold change is -0.007.

On to EOGT (UniProt Q5NDL2), for which the log2 fold change was 0.033.

As for EIF2AK1 (UniProt Q9BQI3), the log2 fold change was -0.087.

Turning to DHCR24 (UniProt Q15392), the log2 fold change was 0.004.

For the target DTYMK (UniProt P23919), the log2 fold change was -0.009.

Regarding ELOVL1 (UniProt Q9BW60), the log2 fold change was 0.03.

For FAM118B (UniProt Q9BPY3), the log2 fold change was 0.099.

On to EED, A0A5F9ZI63, for which the log2 fold change is 0.013.

Regarding DHRS3 (UniProt O75911), the log2 fold change was -0.037.

Consider EIF4E2 (UniProt O60573), for which the log2 fold change is 0.097.

Turning to DHX16 (UniProt O60231), the log2 fold change is -0.002.

ESYT1 isoform 2 (UniProt Q9BSJ8): the log2 fold change was 0.045.

With FAM114A2 (UniProt Q9NRY5), the log2 fold change is -0.053.

Compound in the next assay: CCCS(=O)(=O)Nc1ccc(F)c(C(=O)c2c[nH]c3ncc(-c4ccc(Cl)cc4)cc23)c1F [vemurafenib]
The assay is described as above. The method in brief:
as §1
In the case of DNAJC7 (UniProt Q99615), the log2 fold change is 0.029.

Regarding EXOC4 (UniProt Q96A65), the log2 fold change is -0.003.

In the case of EXOC7 (UniProt Q9UPT5), the log2 fold change is 0.032.

With DPP8 (UniProt Q6V1X1), the log2 fold change is -0.056.

With EIF4G1 isoform 8 (UniProt Q04637), the log2 fold change was 0.013.

On to DTWD2 (UniProt Q8NBA8), for which the log2 fold change is -0.079.

Take ERLIN1 (UniProt O75477): the log2 fold change was -0.02.

Turning to DMAC1 (UniProt Q96GE9), the log2 fold change was -0.18.

In the case of DYRK1A isoform 2 (UniProt Q13627), the log2 fold change is -0.021.

With ECH1 (UniProt Q13011), the log2 fold change is 0.012.

For EHBP1L1 (UniProt Q8N3D4), the log2 fold change is 0.034.

Consider CWC27 (UniProt Q6UX04), for which the log2 fold change was 0.128.

EEF1G isoform 2 (UniProt P26641): the log2 fold change was 0.07.

For the target DLD (UniProt P09622), the log2 fold change is -0.021.

For the target DTWD1 (UniProt Q8N5C7), the log2 fold change is 0.115.

Regarding CTSV (UniProt O60911), the log2 fold change was -0.021.

On to FAM122A (UniProt Q96E09), for which the log2 fold change was -0.017.

In the case of DTNBP1 (UniProt Q96EV8), the log2 fold change was 0.021.

In the case of ERLIN2 (UniProt O94905), the log2 fold change is -0.062.

For EIF3J (UniProt O75822), the log2 fold change was 0.05.

In the case of CTSB (UniProt P07858), the log2 fold change is -0.041.

Take CTU1 (UniProt Q7Z7A3): the log2 fold change was 0.065.

Turning to DHRS7B (UniProt Q6IAN0), the log2 fold change is 0.066.

As to EIF4A1 (UniProt P60842), the log2 fold change was 0.055.

As to DNAJC24 (UniProt Q6P3W2), the log2 fold change is 0.008.

DCUN1D1 (UniProt Q96GG9): the log2 fold change is 0.008.

On to DCAF10 (UniProt Q5QP82), for which the log2 fold change was -0.044.

Consider DBR1 (UniProt Q9UK59), for which the log2 fold change was 0.024.

Consider EOGT (UniProt Q5NDL2), for which the log2 fold change is -0.05.

Regarding EIF2AK1 (UniProt Q9BQI3), the log2 fold change is 0.005.

As to DHCR24 (UniProt Q15392), the log2 fold change is -0.114.

Take DTYMK (UniProt P23919): the log2 fold change is -0.017.

For ELOVL1 (UniProt Q9BW60), the log2 fold change is -0.032.

On to FAM118B (UniProt Q9BPY3), for which the log2 fold change was 0.048.

As for EED, A0A5F9ZI63, the log2 fold change is -0.02.

Take DHRS3 (UniProt O75911): the log2 fold change is -0.078.

EIF4E2 (UniProt O60573): the log2 fold change was 0.126.

As for DHX16 (UniProt O60231), the log2 fold change is 0.017.

On to ESYT1 isoform 2 (UniProt Q9BSJ8), for which the log2 fold change is 0.01.

Take FAM114A2 (UniProt Q9NRY5): the log2 fold change is 0.001.
